This is part of a sample that, as a whole, favours compounds with a hit. Of some 79,000 tested, about 15% had one in any assay. Active and inactive are the calls of the source. No stated cut-off is given here; in the data, active means growth inhibition above about 70%; inactive means the rest.
What was measured:
[1] = NCI Yeast Anticancer Drug Screen. Data for the rad52 strain (AID 147);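 further: 0% = growth of vehicle-treated control cultures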; conditions: S. cerevisiae rad52 mutant growth inhibition, hits give high values
Outline: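 Vehicle-treated cultures served as the reference for growth inhibition of compound-exposed yeast bearing a DNA repair mutation.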

[2] = NCI Yeast Anticancer Drug Screen. Data for the wt1 strain (AID 149);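 further: 0% = growth of vehicle-treated wt1 cultures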; conditions: S. cerevisiae wt1 strain (SPY 50644) growth inhibition, hits give high values
Outline: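 wt1 yeast, compound-treated; % growth inhibition vs vehicle control.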

[3] = NCI Yeast Anticancer Drug Screen. Data for the rad50EPP+ strain (AID 151);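 further: 0% = growth of vehicle-treated control cultures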; conditions: S. cerevisiae rad50 mutant strain, hits give high values
Outline: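 In this screen, rad50EPP+ yeast were exposed to compounds. Growth inhibition was scored against vehicle-treated controls.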

[4] = NCI Yeast Anticancer Drug Screen. Data for the mgt1 strain (AID 153); conditions: S. cerevisiae mgt1 mutant growth inhibition, hits give high values
Outline: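 mgt1 strain exposed; growth vs vehicle control recorded as inhibition.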

[5] = NCI Yeast Anticancer Drug Screen. Data for the rad50 strain (AID 155);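 further: 0% = growth of vehicle-only cultures of the same strain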; conditions: S. cerevisiae rad50 strain growth inhibition, hits give high values
Outline: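 Genetically altered yeast (DNA repair pathway); compound treatment; growth inhibition vs vehicle ctrl.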

[6] = NCI Yeast Anticancer Drug Screen. Data for the mec2-1 strain (AID 157); conditions: S. cerevisiae mec2-1 strain, hits give high values
Outline: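 Vehicle-treated cultures served as reference for growth inhibition of compound-exposed mec2-1 yeast.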

[7] = NCI Yeast Anticancer Drug Screen. Data for the rad14 strain (AID 159);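 further: 0% = growth of vehicle-treated control cultures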; conditions: S. cerevisiae rad14 strain growth inhibition, hits give high values
Outline: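 Test compounds were applied to a repair-deficient yeast strain. Its growth was then compared with that of cultures given vehicle alone, and inhibition was expressed relative to those controls.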

[8] = NCI Yeast Anticancer Drug Screen. Data for the sgs1 mgt1 strain (AID 161);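 further: 0% = growth of cultures given vehicle only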; conditions: S. cerevisiae sgs1 mgt1 strain, hits give high values
Outline: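 Read-out: growth inhibition vs vehicle controls. Cells: mutant yeast strain deficient in DNA damage repair.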

[9] = NCI Yeast Anticancer Drug Screen. Data for the cln2 rad14 strain (AID 165);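 further: 0% = growth equal to vehicle treated cultures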; conditions: S. cerevisiae cln2 rad14 strain, hits give high values
Outline: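 Each compound was tested on cln2 rad14 yeast. Inhibition of growth was calculated against vehicle-exposed controls.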

[10] = NCI Yeast Anticancer Drug Screen. Data for the bub3 strain (AID 167); conditions: S. cerevisiae bub3 mutant strain, hits give high values
Outline: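 Yeast carrying a defined mutation is treated with each compound, and growth is compared with that of vehicle-exposed cells to give inhibition.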

[11] = NCI Yeast Anticancer Drug Screen. Data for the wt2 strain (AID 169);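 further: 0% = growth of vehicle-treated yeast cultures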; conditions: S. cerevisiae wt2 strain growth inhibition, hits give high values
Outline: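 Inhibition of yeast growth was determined after compound treatment, normalised to controls receiving only vehicle.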

[12] = NCI Yeast Anticancer Drug Screen. Data for the mlh1 strain (AID 171);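 further: 0% = growth of vehicle-treated control cultures of the same strain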; conditions: S. cerevisiae mlh1 strain growth inhibition, hits give high values
Outline: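 Vehicle-normalised growth inhibition of a repair- or checkpoint-altered yeast strain following compound treatment.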

[13] = NCI Yeast Anticancer Drug Screen. Data for the mlh1 rad18 strain (AID 175); conditions: S. cerevisiae mlh1 rad18 strain growth inhibition, hits give high values
Outline: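 Vehicle-treated cultures served as the reference for growth inhibition in a yeast strain carrying DNA damage repair alterations exposed to each compound.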

[14] = NCI Yeast Anticancer Drug Screen. Data for the rad18 strain (AID 177); conditions: S. cerevisiae rad18 mutant growth inhibition, hits give high values
Outline: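 Test articles were incubated with altered yeast defective in DNA damage repair. Results are given as inhibition of growth versus vehicle.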

[15] = NCI Yeast Anticancer Drug Screen. Data for the sgs1 strain (AID 173);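 further: 0% = growth of vehicle-only control cultures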; conditions: S. cerevisiae sgs1 mutant, hits give high values
Outline: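 Screen format: yeast with repair or checkpoint alterations, compound exposure, growth read relative to vehicle.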

[16] = at 5.0 µM (retest, dose inferred, filed as 0.5)
[17] = at 50.0 µM (retest, dose inferred, filed as 5.0)

Measured: growth inhibition

CC(=O)OCc1ccc(O)c(C=O)c1
inactive: [1]; at 1.2 µM 1% | [1]; at 3.7 µM 1% | [1]; at 11.0 µM -10% | [1]; at 33.0 µM 18% | [1]; at 100.0 µM 57% | [2]; at 1.2 µM -26% | [2]; at 3.7 µM -4% | [2]; at 11.0 µM -23% | [2]; at 33.0 µM 8% | [2]; at 100.0 µM 18% | [3]; at 1.2 µM -6% | [3]; at 3.7 µM -2% | [3]; at 11.0 µM -10% | [3]; at 33.0 µM 14% | [3]; at 100.0 µM 60% | [4]; at 1.2 µM -24% | [4]; at 3.7 µM -17% | [4]; at 11.0 µM -18% | [4]; at 33.0 µM 6% | [4]; at 100.0 µM 25% | [5]; at 1.2 µM -5% | [5]; at 3.7 µM -20% | [5]; [16] 16% | [5]; at 11.0 µM 10% | [5]; at 33.0 µM 6% | [5]; [17] 66% | [5]; at 100.0 µM 59% | [6]; at 1.2 µM -13% | [6]; at 3.7 µM -13% | [6]; [16] 0% | [6]; at 11.0 µM -29% | [6]; at 33.0 µM -11% | [6]; [17] 41% | [6]; at 50.0 µM 56.9% | [6]; at 100.0 µM 35% | [7]; at 1.2 µM -5% | [7]; at 3.7 µM -2% | [7]; at 11.0 µM 2% | [7]; at 33.0 µM 14% | [8]; [16] 36% | [8]; at 50.0 µM 62.5% | [9]; [16] 15% | [9]; [17] 30% | [9]; at 50.0 µM 49.7% | [10]; at 1.2 µM -7% | [10]; at 3.7 µM -7% | [10]; [16] 25% | [10]; at 11.0 µM -7% | [10]; at 33.0 µM -8% | [10]; at 50.0 µM 2.85% | [10]; at 100.0 µM -11% | [11]; at 1.2 µM -36% | [11]; at 3.7 µM -30% | [11]; at 11.0 µM -28% | [11]; at 33.0 µM -11% | [11]; at 100.0 µM 32% | [12]; at 1.2 µM 0% | [12]; at 3.7 µM -7% | [12]; at 11.0 µM -5% | [12]; at 33.0 µM 24% | [12]; at 100.0 µM 30% | [13]; [16] 26% | [13]; [17] 61% | [13]; at 50.0 µM 48.7% | [14]; at 1.2 µM -13% | [14]; at 3.7 µM 9% | [14]; at 11.0 µM 54%
active: [5]; at 50.0 µM 77.5% | [7]; at 100.0 µM 81% | [8]; [17] 89% | [10]; [17] 82% | [14]; at 33.0 µM 83% | [14]; at 100.0 µM 89%

O=[N+]([O-])c1ccc([N+]2=NC(c3ccccc3)=NN(c3ccccc3)C2)cc1
inactive: [1]; at 1.2 µM 8% | [1]; at 3.7 µM 11% | [1]; at 11.0 µM 10% | [1]; at 33.0 µM 14% | [1]; at 100.0 µM 56% | [2]; at 1.2 µM 3% | [2]; at 3.7 µM 5% | [2]; at 11.0 µM 4% | [2]; at 33.0 µM 3% | [2]; at 100.0 µM 51% | [3]; at 1.2 µM 6% | [3]; at 3.7 µM 12% | [3]; at 11.0 µM 21% | [3]; at 33.0 µM 22% | [3]; at 100.0 µM 20% | [4]; at 1.2 µM 6% | [4]; at 3.7 µM 5% | [4]; at 11.0 µM 7% | [4]; at 33.0 µM 21% | [5]; at 1.2 µM 5% | [5]; at 3.7 µM -6% | [5]; [16] 1% | [5]; at 11.0 µM -9% | [5]; at 33.0 µM 15% | [5]; [17] 30% | [5]; at 50.0 µM 67.3% | [5]; at 100.0 µM 63% | [6]; at 1.2 µM -2% | [6]; at 3.7 µM -2% | [6]; [16] -9% | [6]; at 11.0 µM 0% | [6]; at 33.0 µM 9% | [6]; [17] 6% | [6]; at 50.0 µM 18.4% | [6]; at 100.0 µM 42% | [7]; at 1.2 µM 4% | [7]; at 3.7 µM 8% | [7]; at 11.0 µM 20% | [7]; at 33.0 µM 44% | [8]; [16] -1% | [8]; [17] 17% | [9]; [16] 9% | [9]; [17] 20% | [9]; at 50.0 µM 21.4% | [10]; at 1.2 µM -2% | [10]; at 3.7 µM 0% | [10]; [16] 10% | [10]; at 11.0 µM 12% | [10]; at 33.0 µM 30% | [11]; at 1.2 µM 0% | [11]; at 3.7 µM 2% | [11]; at 11.0 µM 1% | [11]; at 33.0 µM 11% | [12]; at 1.2 µM 1% | [12]; at 3.7 µM 4% | [12]; at 11.0 µM 6% | [12]; at 33.0 µM 19% | [15]; at 1.2 µM 0% | [15]; at 3.7 µM 1% | [15]; at 11.0 µM 2% | [15]; at 33.0 µM 28% | [13]; [16] -2% | [13]; [17] 48% | [14]; at 1.2 µM 3% | [14]; at 3.7 µM 4% | [14]; at 11.0 µM 2% | [14]; at 33.0 µM 11%
active: [4]; at 100.0 µM 95% | [7]; at 100.0 µM 93% | [8]; at 50.0 µM 74.5% | [10]; [17] 91% | [10]; at 50.0 µM 78% | [10]; at 100.0 µM 87% | [11]; at 100.0 µM 95% | [12]; at 100.0 µM 93% | [15]; at 100.0 µM 91% | [13]; at 50.0 µM 80.5% | [14]; at 100.0 µM 70%
